The source of these data is ChEMBL document CHEMBL3988442, “University of Dundee, Small-Polar-MMV Screening Library” (2021).

Among all 48,000 compounds or so, about 13,000 (27%) showed an effect of 50% or more. Some of the results follow.

For the experiment, the system named is Wolbachia pipientis. Put plainly: Anti-Wolbachia Cell-Based Screen. In kind it is functional. More on the design: scale not given: in the data most compounds retested in dose-response had high values. The conditions noted are these: 5 µM.
Regarding `Cn1nc(Cn2cccn2)c2c1CN(Cc1ccoc1)C2.O=C(O)C(F)(F)F`, the “Percent Effect” value amounted to -5.298%.
In the case of `CS(=O)(=O)CCCNc1cccc(COC2CCCCC2)c1`, the “Percent Effect” value was found to be 108.4%.
On to `CCc1nc(C2CCCN(C(=O)c3c(C)noc3C)C2)no1` (stereo not given), for which the “Percent Effect” value was 106.3%.
The figure for `O=S(=O)(NCc1cccnc1OC1CCCC1)N1CCCCC1` is 6.628%; for `COCCc1noc(CN2CCCC2Cn2nc(C)cc2C)n1` (stereo not given) it is 100.2%; for `Cc1cc(N2CCCN(C(C(=O)O)c3cccc(C)c3F)CC2)ccn1` (stereo not given) it is 1.101%.
Consider `N[C@H]1CN(C(=O)CCC(F)(F)F)C[C@@H]1c1ccccc1`, for which the “Percent Effect” value was 7.576%.
Consider `O=C(c1cnc(-c2cccs2)s1)N1CCCC(n2ccnc2)C1` (stereo not given), for which the “Percent Effect” value was found to be 98.86%.
`N#Cc1ccc(S(=O)(=O)Nc2ccccc2C#N)cn1`: the “Percent Effect” value is -3.183%.
For the compound `Clc1ccc(CNc2ccc(Cl)cn2)cc1`, the “Percent Effect” value is recorded as -12.24%.
Consider `Cc1cnc(N2CCCOC(CN3CCCCC3)C2)nc1` (stereo not given), for which the “Percent Effect” value is -5.032%.
Regarding `CCNC(=O)NC(c1ccc(C)cc1)c1cccc(S(C)(=O)=O)c1` (stereo not given), the “Percent Effect” value stood at 96.65%.
The figure for `CNC(=O)[C@H]1C[C@H]2OCC[C@H]2N(Cc2ccc(C)o2)C1.O=C(O)C(F)(F)F` is -19.44%; for `CC(C)Nc1nc(N2CCCC2)nc2c1CN(S(C)(=O)=O)CC2` it is 105.6%; for `COCCN1CCC2(CC1)CC(CC(N)=O)c1ccc(F)cc12` (stereo not given) it is 8.076%.
For `O=C(Cc1cccnc1)N1CCC2(CCN(C3CCOC3)CC2)C1` (stereo not given), the “Percent Effect” value came to 6.84%.
In the case of `CO[C@@H]1CCN(Cc2ccoc2)C[C@@H]1Cc1ccccc1.O=C(O)C(F)(F)F`, the “Percent Effect” value came out at 89.22%.
As to `Cc1nc(-c2cc(C(=O)N3CCCN(C)CC3)c3ccccn23)cn1C.O=C(O)C(F)(F)F`, the “Percent Effect” value is reported as -23.06%.
As for `CC1CN(Cc2ccccc2Cn2cccn2)CCN1C` (stereo not given), the “Percent Effect” value is -6.674%.
The figure for `CN(C)C(=O)N1CCC2(CC1)CN(CC1CC1)CC21CCNC1=O.O=C(O)C(F)(F)F` (stereo not given) is -46.87%; for `Cn1cc(CNc2cnn(CCO)c2)c(-c2ccncc2)n1` it is -19.35%.
For the compound `CNc1ncc(CN(C)C(=O)c2cccc(CC3CCNCC3)c2)cn1`, the “Percent Effect” value is 3.587%.
On to `Cc1ccc(N2CC[C@H]3OCC[C@@]3(C(=O)N3CCCO3)C2)nn1`, for which the “Percent Effect” value worked out at 93.84%.
The figure for `CC(=O)N1CCCn2nc(CNS(=O)(=O)N3CCCCCC3)cc2C1` is -0.4584%; for `O=C(Cc1cccs1)N1CCC(O)(CN2CCc3ccccc3C2)C1` (stereo not given) it is 105.2%.
Take `CNC(=O)CC1CC2(CCN(Cc3nccs3)CC2)c2ccccc21.O=C(O)C(F)(F)F` (stereo not given): the “Percent Effect” value is listed as -2.085%.
For `CC(C)[C@H]1CN(Cc2c[nH]cn2)C[C@@H]1NC(=O)CC1CCC1`, the “Percent Effect” value is recorded as -5.041%.
Turning to `Cc1noc(C2CCN(C(=O)CCNS(C)(=O)=O)CC2)n1`, the “Percent Effect” value is -0.9329%.
Take `COc1cccc(-c2ncc(CN3CCOCC(O)C3)s2)c1` (stereo not given): the “Percent Effect” value is reported as -5.443%.
On to `CCS(=O)(=O)N1CCc2onc(COc3ccccn3)c2C1.O=C(O)C(F)(F)F`, for which the “Percent Effect” value is on record as -3.121%.
`CCc1n[nH]c(C2CN(CC(=O)N(C)Cc3ccco3)CCO2)n1` (stereo not given): the “Percent Effect” value came out at -22.35%.
For `COCc1cc(N2CCc3onc(-c4cccc(OC)c4)c3C2)ncn1`, the “Percent Effect” value is given as -6.434%.
`O=C(NCCc1cccnc1)NC1CCOC2(CCCCC2)C1` (stereo not given): the “Percent Effect” value was -5.946%.
The figure for `COCCN1CCC2(COCCN(Cc3ccc4c(c3)OCO4)C2)C1.O=C(O)C(F)(F)F.O=C(O)C(F)(F)F` (stereo not given) is 1.486%.
Consider `Cn1cccc1C(=O)N1CCC(O)(CN2CCc3ccccc3C2)C1` (stereo not given), for which the “Percent Effect” value turned out to be 119.3%.
For `CNC(=O)C1CCCCN1C(=O)c1cn(CCOC)c2ccccc12` (stereo not given) the value was -5.579%; for `O=C(NCCc1ccccn1)C1=NN(c2ccccc2)C(=O)CN1`, 14.32%.
Consider `COc1ccc(C2CCCN2C(=O)Nc2ccc(OC)nc2)cc1` (stereo not given), for which the “Percent Effect” value is reported as 2.775%.
For `Cc1cc(NC(=O)N2CCOC(C(N)=O)C2)ccc1Br` (stereo not given) the value was 158.4%; for `CCn1cc(CNCC(c2ccc(C)s2)N2CCOCC2)cn1` (stereo not given), 13.07%.
On to `Cn1cc(-c2nc(CN3CCn4c(nnc4C4CC4)C3)cs2)cn1`, for which the “Percent Effect” value is recorded as -10.47%.
The figure for `COc1ccc(CNc2c(C)nn(C(C)C)c2C)cc1OC.Cl` is 8.952%; for `CC(=O)N1CCCC2(CN(Cc3ccccc3C(F)(F)F)CCO2)C1` (stereo not given) it is -3.341%; for `CN(C)C(=O)[C@H]1C[C@@H]2CN(CCc3ccccc3)C[C@H]1O2.O=C(O)C(F)(F)F` it is 12.58%.
Take `c1cnn(Cc2ccc(CN3CCC4(CCNCC4)C3)cc2)c1`: the “Percent Effect” value stood at 15.29%.
With `O=C(CCCOCc1ccccc1)N1CCCC1c1ccccn1` (stereo not given), the “Percent Effect” value came out at -5.136%.
In the case of `CCC(C)NC(=O)N1CCCn2cnc(CO)c2C1` (stereo not given), the “Percent Effect” value was -12.35%.
With `COCCNc1nc(C2CCCC2)nc2c1CCNCC2`, the “Percent Effect” value came to 12.56%.
For the compound `CNC(=O)[C@@H](c1ccccc1F)N1CCC[C@H]1C(=O)NC1CCOCC1.Cl`, the “Percent Effect” value was 3.155%.
For `COC(=O)c1ccc(NC(=O)NC2CCc3[nH]ncc3C2)cc1` (stereo not given) the value was -3.404%.
For `CCn1nccc1CNC(=O)NC1CCCCC1` the value was 13.66%; for `COc1ccc(C(=O)N(C)Cc2nnc3ccccn23)cc1`, 104.5%.
The figure for `COc1ccccc1OC1CN(C(=O)c2c(C)nc3ccc(C)cn23)C1` is -16.35%.
Regarding `CSc1ncccc1C(=O)NCc1ccc(N(C)C)cc1`, the “Percent Effect” value is 175.4%.
For `CCNC(=O)C1CCN(c2cc(-c3ccccc3)nc3ccnn23)C1` (stereo not given) the value was 11.77%.
